Test results reported in ChEMBL document CHEMBL1201862, “PubChem BioAssay data set” (2004).

Species on record: Mus musculus
Experiment: Confirmation Concentration-Response Assay for Epigenetic Modulators.
Type: functional

Potency, active:
COc1cccc(C(=O)NC(c2ccco2)c2cc(Cl)c3cccnc3c2O)c1 (centres undefined) 77.1 µM
CC(C)C(=O)NC(c1ccc(Cl)cc1Cl)c1ccc2cccnc2c1O (centres undefined) 73.2 µM
CC(C)C(=O)NC(c1ccco1)c1cc(Cl)c2cccnc2c1O (centres undefined) 341 µM
COc1ccc(C)cc1/N=N/c1ccc(O)c2ncccc12 77.1 µM
